Measured values published in PubChem BioAssay AID1159580 (chemical genetic matrix, 2015).
In all, about 5,500 compounds went through this assay and about 2,000 (36%) were called active. Not shown: some 18% with an inconclusive outcome. Rule as the data show it: active = normalized growth mostly below about 0.91 (no sharp cut-off); inconclusive = no clear call, values can overlap the other calls; inactive = mostly above about 0.92. The list shows a part of the results.

Assay: chemical genetic growth profiling, strain panel (AID 1159580);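 also: tested at 20 µM; growth read once vehicle control cultures reached saturation at 30 °C; 1 = growth at the plate median or of vehicle wells; lower values mean less growth of the strain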
Conditions: growth OD

Measured: normalized growth

Nc1ccc(S(=O)(=O)NC(=O)c2ccccc2)cc1
inactive: S. cerevisiae deletion strains, locus YJR066W, strain TOR1, active compounds read low 0.932 | S. cerevisiae deletion strains, locus YJR075W, strain HOC1, active compounds read low 1.02 | S. cerevisiae deletion strains, locus YKL009W, strain mrt4, active compounds read low 1.02 | S. cerevisiae deletion strains, locus YKL068W, active compounds read low 1.01 | S. cerevisiae deletion strains, locus YKL085W, strain MDH1 (second series), active compounds read low 1 | S. cerevisiae deletion strains, locus YKL085W, strain MDH1, active compounds read low 1 | S. cerevisiae deletion strains, locus YKL160W, strain elf1, active compounds read low 1.01 | S. cerevisiae deletion strains, locus YKL190W, strain CNB1, active compounds read low 1.01 | S. cerevisiae deletion strains, locus YKR001C, strain vps1, active compounds read low 1.03 | S. cerevisiae deletion strains, locus YKR026C, strain gcn3, active compounds read low 0.969 | S. cerevisiae deletion strains, locus YKR091W, strain srl3, active compounds read low 0.978 | S. cerevisiae deletion strains, locus YLL001W, strain dnm1, active compounds read low 0.995 | S. cerevisiae deletion strains, locus YLL026W, active compounds read low 1 | S. cerevisiae deletion strains, locus YLL041C, strain sdh2, active compounds read low 0.992 | S. cerevisiae deletion strains, locus YLR027C, strain aat2, active compounds read low 0.996 | S. cerevisiae deletion strains, locus YLR039C, strain RIC1, active compounds read low 0.834 | S. cerevisiae deletion strains, locus YLR058C, strain SHM2, active compounds read low 1.01 | S. cerevisiae deletion strains, locus YLR102C, strain apc9, active compounds read low 1.01 | S. cerevisiae deletion strains, locus YLR113W, strain HOG1, active compounds read low 0.968 | S. cerevisiae deletion strains, locus YLR221C, strain rsa3, active compounds read low 0.976 | S. cerevisiae deletion strains, locus YLR258W, strain gsy2, active compounds read low 0.987 | S. cerevisiae deletion strains, locus YLR262C, strain YPT6 (second series), active compounds read low 0.979 | S. cerevisiae deletion strains, locus YLR262C, strain YPT6, active compounds read low 1.01 | S. cerevisiae deletion strains, locus YLR268W, strain sec22, active compounds read low 1.04 | S. cerevisiae deletion strains, locus YLR320W, strain mms22, active compounds read low 0.985 | S. cerevisiae deletion strains, locus YLR330W, strain CHS5, active compounds read low 1.01 | S. cerevisiae deletion strains, locus YLR342W, strain FKS1 (second series), active compounds read low 1.02 | S. cerevisiae deletion strains, locus YLR342W, strain FKS1, active compounds read low 0.998 | S. cerevisiae deletion strains, locus YLR357W, strain rsc2, active compounds read low 0.977 | S. cerevisiae deletion strains, locus YLR370C, strain arc18, active compounds read low 0.991 | S. cerevisiae deletion strains, locus YLR371W, strain rom2, active compounds read low 1.02 | S. cerevisiae deletion strains, locus YLR384C, strain iki3, active compounds read low 0.998 | S. cerevisiae deletion strains, locus YLR418C, strain cdc73, active compounds read low 1.02 | S. cerevisiae deletion strains, locus YML016C, strain PPZ1, active compounds read low 1.04 | S. cerevisiae deletion strains, locus YML032C, strain rad52, active compounds read low 1.03 | S. cerevisiae deletion strains, locus YML120C, strain ndi1, active compounds read low 0.972 | S. cerevisiae deletion strains, locus YML124C, strain tub3, active compounds read low 1.01 | S. cerevisiae deletion strains, locus YMR058W, strain fet3, active compounds read low 0.981 | S. cerevisiae deletion strains, locus YMR078C, strain ctf18, active compounds read low 1.01 | S. cerevisiae deletion strains, locus YMR125W, strain sto1, active compounds read low 0.977 | S. cerevisiae deletion strains, locus YMR129W, active compounds read low 0.989 | S. cerevisiae deletion strains, locus YMR205C, strain PFK2, active compounds read low 1 | S. cerevisiae deletion strains, locus YMR223W, strain ubp8, active compounds read low 1.01 | S. cerevisiae deletion strains, locus YMR231W, strain pep5, active compounds read low 0.981 | S. cerevisiae deletion strains, locus YMR263W, strain SAP30, active compounds read low 1.01 | S. cerevisiae deletion strains, locus YMR307W, strain GAS1, active compounds read low 0.878 | S. cerevisiae deletion strains, locus YNL067W, strain RPL9B, active compounds read low 1.01 | S. cerevisiae deletion strains, locus YNL071W, strain lat1, active compounds read low 0.977 | S. cerevisiae deletion strains, locus YNL183C, strain NPR1, active compounds read low 0.95 | S. cerevisiae deletion strains, locus YNL209W, strain ssb2, active compounds read low 0.971 | S. cerevisiae deletion strains, locus YNL233W, strain BNI4, active compounds read low 1.01 | S. cerevisiae deletion strains, locus YNL248C, strain rpa49, active compounds read low 1 | S. cerevisiae deletion strains, locus YNL250W, strain rad50, active compounds read low 1 | S. cerevisiae deletion strains, locus YNL271C, strain bni1, active compounds read low 1.01 | S. cerevisiae deletion strains, locus YNL298W, strain CLA4, active compounds read low 1.02 | S. cerevisiae deletion strains, locus YNL307C, strain MCK1, active compounds read low 1.03 | S. cerevisiae deletion strains, locus YNL322C, strain KRE1 (second series), active compounds read low 0.964 | S. cerevisiae deletion strains, locus YNR049C, strain mso1, active compounds read low 0.981 | S. cerevisiae deletion strains, locus YNR052C, strain pop2, active compounds read low 1.01 | S. cerevisiae deletion strains, locus YOL006C, strain TOP1, active compounds read low 1 | S. cerevisiae deletion strains, locus YOL012C, strain htz1 1.35 | S. cerevisiae deletion strains, locus YOL147C, strain pex11, active compounds read low 1.02 | S. cerevisiae deletion strains, locus YOR001W, strain rrp6, active compounds read low 0.954 | S. cerevisiae deletion strains, locus YOR061W, strain CKA2, active compounds read low 1 | S. cerevisiae deletion strains, locus YOR069W, strain VPS5, active compounds read low 1.01 | S. cerevisiae deletion strains, locus YOR070C, strain gyp1, active compounds read low 0.996 | S. cerevisiae deletion strains, locus YOR080W, strain dia2, active compounds read low 0.981 | S. cerevisiae deletion strains, locus YOR083W, strain WHI5, active compounds read low 0.966 | S. cerevisiae deletion strains, locus YOR106W, strain vam3, active compounds read low 0.999 | S. cerevisiae deletion strains, locus YOR136W, strain idh2, active compounds read low 1.01 | S. cerevisiae deletion strains, locus YOR144C, strain elg1, active compounds read low 1.01 | S. cerevisiae deletion strains, locus YOR184W, strain ser1, active compounds read low 1.03 | S. cerevisiae deletion strains, locus YOR231W, strain MKK1, active compounds read low 0.996 | S. cerevisiae deletion strains, locus YOR265W, strain rbl2, active compounds read low 0.997 | S. cerevisiae deletion strains, locus YOR270C, strain vph1, active compounds read low 0.96 | S. cerevisiae deletion strains, locus YOR290C, strain snf2, active compounds read low 0.993 | S. cerevisiae deletion strains, locus YOR316C, strain cot1, active compounds read low 1 | S. cerevisiae deletion strains, locus YPL051W, strain arl3, active compounds read low 1.01 | S. cerevisiae deletion strains, locus YPL078C, strain atp4, active compounds read low 1.04 | S. cerevisiae deletion strains, locus YPL106C, strain sse1, active compounds read low 0.976 | S. cerevisiae deletion strains, locus YPL240C, strain hsp82, active compounds read low 0.983 | S. cerevisiae deletion strains, locus YPL256C, strain CLN2, active compounds read low 0.984 | S. cerevisiae deletion strains, locus YPR119W, strain clb2, active compounds read low 1.02 | S. cerevisiae deletion strains, locus YPR141C, strain kar3, active compounds read low 1.02 | S. cerevisiae deletion strains, locus YPR163C, strain tif3, active compounds read low 1.02 | S. cerevisiae deletion strains, locus YPR167C, strain met16, active compounds read low 1.01 | S. cerevisiae deletion strains, strain wtn01, active compounds read low 1.01 | S. cerevisiae strains, strain wild type, active compounds read low 1.01
